For ten compounds, Potency results are on record in PubChem BioAssay (NCATS).

Results filed as inconclusive are left out. The source made the active and inactive calls. The call rests on the fitted dose curve; in most records, active means well fitted curve in the direction sought with a large enough effect; inconclusive means small, poorly fitted or top-dose-only effect, or another doubt; inactive means no such curve, though single readings can be large; an effect the other way counts as inactive or inconclusive. Numbered stars: 1 amine (or outer) side, 2 acyl side, 3 side chain; on linkers, the order of the positions; unused ones are H or OH. Bridge positions count the residues as written; N and C are the ends. Square brackets hold non-standard residues; d marks the D form. Peptide text beside a SMILES is read from it. I, II: the chains in the order shown. Actinocin(9to1) = Cc1c2oc3c(C)ccc(C(=O)[*:1])c3nc-2c(C(=O)[*:2])c(N)c1=O; NMeV = CN[C@H](C(=O)O)C(C)C; Sar = CNCC(=O)O
Potency means the concentration at half of the fitted maximal effect.

One test in a line: qHTS of pediatric cancer cell lines to identify multiple opportunities for drug repurposing: Confirmatory screen for SK-N-MC cells (AID 1347111).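 Further: cells exposed to compound for 48 h before the readout; nearly all actives have a fitted effect of over 70% in size.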 To be noted: SK-N-MC cell viability; series mostly up to 45.9 µM. In a few lines:
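SK-N-MC cells at 500-1,000 cells/well in growth media were pre-incubated 5 h, then exposed to compounds at 11-point dilutions for 48 h at 37 degrees C, 5% CO2. Viability was read as CellTiter-Glo luminescence.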
Take `CN(C)C(=S)SC(=S)N(C)C`: the Potency is 2.93 µM (active).
As for `CCCCC(CC)CN=C(N)NC(N)=NCCCCCCN=C(N)NC(N)=NCC(CC)CCCC` (stereo not drawn), the Potency was 7.37 µM (active).
Same read-out and setting: then `CCC(C(=O)OCCN(CC)CC)c1ccccc1` (stereo not drawn), with 13.1 µM (active).
Still for that read-out and setting: to `CC(=O)O[C@]1(C(C)=O)CC[C@H]2[C@@H]3C[C@H](C)C4=CC(=O)CC[C@]4(C)[C@H]3CC[C@@]21C` belongs 23.3 µM (active).
Regarding `CC(=O)Oc1ccc2c(c1)CC[C@@H]1[C@@H]2CC[C@]2(C)[C@@H](O)CC[C@@H]12`, the Potency was 6.57 µM (active).
On the same count and under the same terms, then `Cc1c2oc3c(C)ccc(C(=O)N[C@@H]4C(=O)N[C@H](C(C)C)C(=O)N5CCC[C@H]5C(=O)N(C)CC(=O)N(C)[C@@H](C(C)C)C(=O)O[C@@H]4C)c3nc-2c(C(=O)N[C@@H]2C(=O)N[C@H](C(C)C)C(=O)N3CCC[C@H]3C(=O)N(C)CC(=O)N(C)[C@@H](C(C)C)C(=O)O[C@@H]2C)c(N)c1=O` (I: T[dV]P[Sar][NMeV] / II: T[dV]P[Sar][NMeV]; ester I:1-I:C, II:1-II:C; linker I:N-II:N via Actinocin(9to1)), with 0.0052 µM (active).

The nature of the next test: qHTS of pediatric cancer cell lines to identify multiple opportunities for drug repurposing: Confirmatory screen for BT-12 cells (AID 1347112). Further: nearly all actives have a fitted effect of over 55% in size. The note with it: BT-12 rhabdoid tumor cells, viability; series mostly up to 45.9 µM. In a few lines:
(§1)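 Viability after 48 h compound treatment at 37C, 500-1,000 cells/well, read as ATP luminescence with CellTiter-Glo. Primary screens used 11-point (MIPE, 0.78 nM-46 µM) or 8-point (NPC, 0.59 nM-46 µM) final concentrations; follow-up screens used 11-point dilutions.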
Consider `CN(C)C(=S)SC(=S)N(C)C`, for which the Potency is 4.65 µM (active).
Consider `CCCCC(CC)CN=C(N)NC(N)=NCCCCCCN=C(N)NC(N)=NCC(CC)CCCC` (stereo not drawn), for which the Potency was 5.22 µM (active).
On the same count and under the same terms, to `CCC(C(=O)OCCN(CC)CC)c1ccccc1` (stereo not drawn) belongs “inactive”; to `OC[C@H]1O[C@@H](n2cnc3c(=S)nc[nH]c32)[C@H](O)[C@@H]1O`, 14.7 µM (active).
`CC(=O)Oc1ccc2c(c1)CC[C@@H]1[C@@H]2CC[C@]2(C)[C@@H](O)CC[C@@H]12`: the Potency entry is “inactive”.
Consider `Cc1c2oc3c(C)ccc(C(=O)N[C@@H]4C(=O)N[C@H](C(C)C)C(=O)N5CCC[C@H]5C(=O)N(C)CC(=O)N(C)[C@@H](C(C)C)C(=O)O[C@@H]4C)c3nc-2c(C(=O)N[C@@H]2C(=O)N[C@H](C(C)C)C(=O)N3CCC[C@H]3C(=O)N(C)CC(=O)N(C)[C@@H](C(C)C)C(=O)O[C@@H]2C)c(N)c1=O` (I: T[dV]P[Sar][NMeV] / II: T[dV]P[Sar][NMeV]; ester I:1-I:C, II:1-II:C; linker I:N-II:N via Actinocin(9to1)), for which the Potency was 0.0208 µM (active).
On to `CC(=O)Oc1ccc(C(c2ccc(OC(C)=O)cc2)c2ccccn2)cc1`, for which the Potency entry was “inactive”.

A short description of the next test: qHTS of pediatric cancer cell lines to identify multiple opportunities for drug repurposing: Confirmatory screen for LAN-5 cells (AID 1347113). Further: nearly all actives have a fitted effect of over 65% in size. The note with it: LAN-5 neuroblastoma cell viability; series mostly up to 45.9 µM. In a few lines:
as §1
Take `CN(C)C(=S)SC(=S)N(C)C`: the Potency is 3.69 µM (active).
On the same count and under the same terms, then `CCCCC(CC)CN=C(N)NC(N)=NCCCCCCN=C(N)NC(N)=NCC(CC)CCCC` (stereo not drawn), with 7.37 µM (active).
On to `CCC(C(=O)OCCN(CC)CC)c1ccccc1` (stereo not drawn), for which the Potency result was “inactive”.
As for `OC[C@H]1O[C@@H](n2cnc3c(=S)nc[nH]c32)[C@H](O)[C@@H]1O`, the Potency was 1.17 µM (active).
Consider `CC(=O)O[C@]1(C(C)=O)CC[C@H]2[C@@H]3C[C@H](C)C4=CC(=O)CC[C@]4(C)[C@H]3CC[C@@]21C`, for which the Potency entry was “inactive”.
As to `CCCCC(=O)O[C@]1(C(=O)CO)CC[C@H]2[C@@H]3CCC4=CC(=O)CC[C@]4(C)[C@H]3[C@@H](O)C[C@@]21C`, the Potency result is “inactive”.
As for `Cc1c2oc3c(C)ccc(C(=O)N[C@@H]4C(=O)N[C@H](C(C)C)C(=O)N5CCC[C@H]5C(=O)N(C)CC(=O)N(C)[C@@H](C(C)C)C(=O)O[C@@H]4C)c3nc-2c(C(=O)N[C@@H]2C(=O)N[C@H](C(C)C)C(=O)N3CCC[C@H]3C(=O)N(C)CC(=O)N(C)[C@@H](C(C)C)C(=O)O[C@@H]2C)c(N)c1=O` (I: T[dV]P[Sar][NMeV] / II: T[dV]P[Sar][NMeV]; ester I:1-I:C, II:1-II:C; linker I:N-II:N via Actinocin(9to1)), the Potency was 0.0023 µM (active).
For `CC(=O)Oc1ccc(C(c2ccc(OC(C)=O)cc2)c2ccccn2)cc1`, the Potency entry was “inactive”.

The next test is described as follows: qHTS of pediatric cancer cell lines to identify multiple opportunities for drug repurposing: Confirmatory screen for DAOY cells (AID 1347114). Further: nearly all actives have a fitted effect of over 65% in size. The note with it: DAOY medulloblastoma cells viability, cytotoxicity qHTS; series mostly up to 45.9 µM. Summed up: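 Viability measured as metabolically active cells via CellTiter-Glo luminescence following 48 hours of compound exposure, 11-point dilutions in confirmatory testing. 500-1,000 cells/well plated 5 hours before dosing; controls were DMSO and 2.3 µM bortezomib.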
For `CN(C)C(=S)SC(=S)N(C)C`, the Potency entry was “inactive”.
For `CCCCC(CC)CN=C(N)NC(N)=NCCCCCCN=C(N)NC(N)=NCC(CC)CCCC` (stereo not drawn), the Potency was 4.14 µM (active).
For the compound `C[C@@H]1C[C@H]2[C@@H]3C[C@H](F)C4=CC(=O)C(Cl)=C[C@]4(C)[C@@]3(F)[C@@H](O)C[C@]2(C)[C@@]1(O)C(=O)CO`, the Potency entry was “inactive”.
Regarding `CCC(C(=O)OCCN(CC)CC)c1ccccc1` (stereo not drawn), the Potency result was “inactive”.
Still for that read-out and setting: then `CCCCC(=O)O[C@]1(C(=O)CO)CC[C@H]2[C@@H]3CCC4=CC(=O)CC[C@]4(C)[C@H]3[C@@H](O)C[C@@]21C`, with “inactive”; and `Cc1c2oc3c(C)ccc(C(=O)N[C@@H]4C(=O)N[C@H](C(C)C)C(=O)N5CCC[C@H]5C(=O)N(C)CC(=O)N(C)[C@@H](C(C)C)C(=O)O[C@@H]4C)c3nc-2c(C(=O)N[C@@H]2C(=O)N[C@H](C(C)C)C(=O)N3CCC[C@H]3C(=O)N(C)CC(=O)N(C)[C@@H](C(C)C)C(=O)O[C@@H]2C)c(N)c1=O` (I: T[dV]P[Sar][NMeV] / II: T[dV]P[Sar][NMeV]; ester I:1-I:C, II:1-II:C; linker I:N-II:N via Actinocin(9to1)), with 0.0261 µM (active).
As to `CC(=O)Oc1ccc(C(c2ccc(OC(C)=O)cc2)c2ccccn2)cc1`, the Potency entry was “inactive”.
